Screens (PubChem BioAssay)
An excerpt weighted towards active compounds, which were near 2.2% of everything screened.
BaF3 parental: parental Ba/F3 cell viability inhibition, counter-screen for JAK2V617F inhibitor project, murine pro-B, CellTiter-Glo luminescence; CellTiter-Glo ATP luminescence; inhibition, % at 5.6 µM; 1.1% of 220,000 active;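 active = inhibition above a per-campaign cutoff, the mean inhibition of all tested compounds plus 3 SD, cut at about 27% in these data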;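 note: 0% = DMSO wells and 100% = JAK Inhibitor I control wells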
KLF5 inhibitor: KLF5 expression inhibitors, primary screen, DLD-1 cells, luminescence; DLD-1 KLF5 promoter-luciferase reporter; inhibition, % at 5 µM; 0.23% of 290,000 active; AID 1700, 2009;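 active = inhibition above a per-plate limit of that plate's mean compound inhibition plus 3 SD, cut at about 60% in these data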;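 note: 0% = DMSO wells and 100% = LY294002 at 200 µM; higher means less KLF5 promoter-driven luciferase light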
APP 5UTR inh: inhibitors of APP translation via 5'UTR reporter, primary screen, APP 5'UTR luciferase, SH-SY5Y cells. AID 1285, 2008. 0.82% of 190,000 active. inhibition, % at 2 µM. SH-SY5Y APP 5'UTR-luciferase reporter, luminescence;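 active = inhibition above a set limit, derived from the sample mean plus 3 SD, cut at about 45% in these data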
IEC-6 tox: cytotoxicity in IEC-6 intestinal epithelial cells, primary screen, cytotoxicity control for KLF5 inhibitor project, cell-based, luminescence | IEC-6 cytotoxicity, luminescence viability | inhibition, % at 5 µM | 0.78% of 290,000 active | AID 1825, 2009; in the data active = inhibition above about 22%;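 note: 0% = plate median of test compound wells and 100% = cytotoxic reference compound wells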
aSyn UTR inh: MLPCN primary screen, SNCA 5' untranslated region; alpha-synuclein 5'UTR reporter, inhibitor activity; inhibition, % (tested at 7.5 µM); 0.82% of 300,000 active; in the data active = inhibition above about 60%;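 note: H4 neuroglioblastoma cells stably carrying SNCA 5'UTR luciferase fusion; 0% = DMSO wells and 100% = positive control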
Ba/F3 V617F tox: reduced viability of JAK2V617F-dependent Ba/F3 cells, primary screen, JAK2V617F inhibitor project, cell-based, Ba/F3 EpoR-JAK2V617F, luminescence | AID 1446, 2008 | inhibition, % at 5.6 µM | ATP luminescence | 1.1% of 220,000 active;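 active = inhibition above the campaign mean plus 3 SD over all tested compounds, cut at about 24% in these data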;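 note: cytokine-independent growth of Ba/F3 cells driven by EpoR plus mutant JAK2; 0% = DMSO-treated cells and 100% = JAK inhibitor I control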
Active calls of the source: *; . = no result given.

SMILES	BaF3 parental	KLF5 inhibitor	APP 5UTR inh	IEC-6 tox	aSyn UTR inh	Ba/F3 V617F tox
O=S(=O)(c1ccc2ccccc2c1)N1CCc2ccccc21	.	-21.4	.	1.2	32.5	.
CCOc1ccc(N(CC(=O)Nc2ccc(C)c(C)c2)S(=O)(=O)c2c(C)noc2C)cc1	1.9	13.3	-13.7	1.9	12.1	2.1
CC1(C)CC(=O)C(N=Nc2cc(Cl)c(Cl)c(Cl)c2)=C(O)C1	-0.7	-10.8	5.6	-7.8	-9.1	-4.2
S=C(Nc1ccc(Cl)cc1)N1CCN(Cc2ccccc2)CC1	48.9*	-6.4	2.0	2.9	-10.3	28.1*
Cc1cc(C)c2nc(NNC(=O)c3ccc(S(=O)(=O)N4CC(C)CC(C)C4)cc3)sc2c1 (configuration not stated)	11.6	1.9	1.7	-5.6	71.9*	-0.7
O=C(C1CCCO1)N1CCN(C(=S)Nc2ccc(Cl)cc2)CC1 (configuration not stated)	30.0*	-19.4	-3.0	-4.4	4.2	38.6*
CC(=O)N(C)c1ccc(OCC(O)Cn2c(C)nc3ccccc32)cc1 (configuration not stated)	42.3*	-46.6	4.5	3.9	1.0	29.4*
COc1ccc(N(C)C(=O)C2CCN(S(=O)(=O)c3cccc4nonc34)CC2)c(OC)c1	.	1.9	.	4.1	12.7	.
Nc1c(Cl)ncnc1N/N=C/c1cccnc1	19.1	-19.3	.	0.7	-40.4	3.8
O=C(NCc1ccccc1Cl)C1CCC(=O)N(CCCN2CCCC2=O)C1 (configuration not stated)	.	-50.6	.	-6.8	-1.8	.
CCC(CC)C1C(C#N)=C(N)Oc2n[nH]c(C)c21 (configuration not stated)	92.2*	-4.0	18.6	-1.6	12.2	-1.5
Cc1ccc(NCCc2ccc(C)nc2)cc1	1.5	-14.8	53.4*	-3.3	-28.7	-2.9
COC(=O)c1cc(S(=O)(=O)NCC2CCN(Cc3cccc(Cl)c3)CC2)c[nH]1	.	-30.1	.	-5.4	-24.1	.
CC(=O)/C(N=Nc1c(C)n(C)n(-c2ccccc2)c1=O)=C(\C)O	-2.0	-24.1	78.6*	-4.0	-1.9	-1.1
C=CCC(C#Cc1ccccc1)[N+](C)(C)CC=C (configuration not stated)	50.0*	-20.4	10.0	-1.0	-6.8	40.6*
Cc1cccnc1NC(=O)CSc1nnc(CNC(=O)c2cccc([N+](=O)[O-])c2)n1C	.	-27.9	.	-2.4	8.5	.
Cn1c(CC(=O)Nc2ccccc2F)nnc1SCC(=O)Nc1ccccc1Br	.	-13.3	.	4.3	-4.8	.
CC(=N\NC(=O)c1ccc([N+](=O)[O-])cc1)/C(=N/O)C(=O)Nc1ccccc1	.	-14.4	.	-1.3	29.9	.
COc1cc2c(O)c3c(c(-c4ccc5c(c4)OCO5)c2cc1OC)C(=O)OC3	22.4	20.5	8.2	11.1	107.9*	12.5
COc1ccc(Cn2c(SCc3ccccc3C)nc3cc(OC)c(OC)cc3c2=N)cc1	2.3	-10.4	-5.4	2.8	92.9*	-0.9
N#Cc1ccc(/C=N/N=C(N)N)cc1	6.0	-16.7	-15.0	3.6	-5.0	2.9
CCOC(=O)Cn1nc(C)c2ccccc2c1=O	0.8	12.4	-10.1	1.6	1.2	-2.4
CC1Cc2ccccc2N1C(=O)Cn1cnc2c1c(=O)n(C)c(=O)n2C (configuration not stated)	.	-8.7	.	5.6	-1.1	.
CCOC1=NN(c2ncc(C(F)(F)F)cc2Cl)C(=O)/C1=C/N(C)C	-0.1	-32.8	11.1	-3.4	-13.1	-3.8
C[N+]1(CC(=O)OCCCC2CCCCC2)CCCC1	2.6	-28.5	7.1	2.2	-16.7	-0.3
SMILES	BaF3 parental	KLF5 inhibitor	APP 5UTR inh	IEC-6 tox	aSyn UTR inh	Ba/F3 V617F tox
CC(=O)Nc1ccc(S(=O)(=O)N2c3ccccc3C(C)=CC2(C)C)cc1	63.7*	92.5*	89.0*	88.2*	120.9*	64.1*
C(C#CCCCCCCCCC[n+]1ccccc1)#CCCCCCCCCC[n+]1ccccc1	.	46.0	.	51.0*	73.3*	.
CC(C)(C)c1ccc(CN2C3=NCCCN3c3ccccc32)cc1	45.8*	-16.5	-17.0	6.2	-62.0	45.8*
Cc1cc(-n2c(C)cc(C(=O)CSc3ncnc4ccccc34)c2C)no1	51.1*	-7.0	3.6	4.7	-40.4	43.8*
CCCCN1CC[C@H]2C=CC[C@@H](C(=O)Nc3nccs3)[C@H]2C1=O	.	.	.	.	28.5	.
CC(=O)Nc1ccc(NC(=O)C(C)OC(=O)CCc2c[nH]c3ccccc23)cc1 (configuration not stated)	.	.	.	.	-4.9	.
CCN(CC)S(=O)(=O)c1ccc2c(c1)nc(SCn1nnc3ccccc3c1=O)n2CC	4.5	-32.9	91.6*	-4.6	18.4	0.0
COc1cc2c(cc1OC)-c1cc3ccc4c(c3c[n+]1CC2)OCO4	57.4*	-9.9	11.0	-1.9	-20.2	49.4*
COn1c(=O)c(-c2cccs2)[n+]([O-])c2ccccc21	3.0	15.2	7.8	9.2	-18.1	4.1
CCOC(=O)CNS(=O)(=O)c1ccc(S(=O)(=O)NC2CC2)cc1	.	-36.0	.	2.6	-14.0	.
COc1cc(C2CC(c3cccs3)=NN2C(=O)CCl)ccc1OC(F)F (configuration not stated)	.	-13.5	.	-1.0	107.1*	.
Cc1ccc(OCCn2cnc3cc([N+](=O)[O-])ccc3c2=O)cc1	5.1	2.2	-8.0	12.0	2.1	2.0
c1ccc2c(NCCCN3CCOCC3)c3ccccc3nc2c1	3.3	-29.0	62.9*	5.4	.	-5.5
CCOC(=O)C1=C(Cc2ccc(OC)cc2)C(=O)c2ccccc2C1=O	0.0	14.5	72.3*	1.7	.	1.0
CCN1/C(=C/C(C)=C/c2sc3ccccc3[n+]2CC)Sc2ccccc21	74.6*	-18.6	66.9*	17.7	99.7*	100.4*
CC(C)(C)c1ccccc1NC(=S)NC1CCCC1	.	-10.4	.	8.6	-3.1	.
CC(=O)Nc1ccc(C2=NN(Cc3nnc(-c4ccccc4)o3)C(=O)SC2)cc1	6.0	-9.1	-7.2	3.9	12.6	-1.4
CCC(C(=O)N1CCC(C(N)=O)CC1)n1nc(C)n2c(cc3occc32)c1=O (configuration not stated)	.	-20.4	.	2.6	15.7	.
Cc1ccc(Cn2c(Sc3ncccn3)nc3c2c(=O)[nH]c(=O)n3C)cc1	0.5	-5.8	3.2	-3.7	3.6	-0.8
COC(=O)c1ccc2nc(NC(=O)CSCC(=O)OCC(=O)c3ccccc3)sc2c1	0.6	-16.6	-69.5	-1.7	-72.6	-0.2
O=C(Nc1ccc(Cl)cn1)c1ccc([N+](=O)[O-])o1	-0.6	-23.2	47.4*	6.9	-16.8	1.4
CCc1ccc(NC(=S)N(CCCN2CCN(C)CC2)Cc2cccs2)cc1	11.1	-22.3	-14.2	-0.7	-0.1	3.3
Cc1ccccc1C(=O)N1CCCC(N2CCN(Cc3ccc4c(c3)OCO4)CC2)C1 (configuration not stated)	.	-12.4	.	-4.2	-9.6	.
Cc1sc2nc3c4ccccc4c(NCc4ccco4)nn3c(=O)c2c1C	4.0	26.2	-135.9	-7.4	.	4.0
